# Assay results from PubChem BioAssay (EPA / NIEHS).
# Calls of active or inactive are those of the source. Rule for the calls: active = hit-call score of the fitted dose curve at least 0.9, where 1 is the maximum; inactive = score below 0.9.
# Read-out: Matrix Metallopeptidase 1 (MMP1), MMP1 (gene 4312)
# Test: BSK_BE3C_MMP1: BioMAP Diversity Plus: BE3C Assay for Matrix Metallopeptidase 1 (MMP1) Biomarker Activity (AID 2283024)
# Settings: primary human bronchial epithelial cells; actives raise or lower the signal
# Method in brief: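 Primary human bronchial epithelial cells were dosed with test chemicals, and MMP1 levels were measured by ELISA 24 h later. Data were fitted bidirectionally against DMSO as the negative control and activity baseline.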
SMILES,AC50,outcome
NC(=O)c1nc(-c2cccc(-c3cc(F)ccc3OCC(F)(F)C(F)(F)F)c2)n[nH]1,36.5 µM (active),
O=C(Nc1ccc(Cl)cc1)Nc1ccc(Cl)c(Cl)c1,,inactive
CCCCCCCCCCCC[N+](C)(C)C,18 µM (active),
CC[C@H](NC(=O)c1cc(F)ccc1NS(=O)(=O)c1cccc2cccnc12)c1ccccc1,,inactive
O=C=NCCCCCCN=C=O,,inactive
CN(C)C(=O)C1(N2CCCCC2)CCN(CC[C@@]2(c3ccc(Cl)c(Cl)c3)CN(C(=O)c3ccccc3)CCO2)CC1,29.1 µM (active),
CCCCOC(=O)CC(CC(=O)OCCCC)(OC(C)=O)C(=O)OCCCC,,inactive
Clc1ccccc1C(c1ccccc1)(c1ccccc1)n1ccnc1,11.8 µM (active),
Cc1occc1C(=O)Nc1ccc(C(=O)N2CCC(F)(F)/C(=C\C(=O)N3CCC(N4CCCCC4)CC3)c3ccccc32)cc1,,inactive
Cc1cn([C@H]2C[C@H](N=[N+]=[N-])[C@@H](CO)O2)c(=O)[nH]c1=O,,inactive
Oc1ccc2ccccc2c1,,inactive
COc1ccc2cc(S(=O)(=O)N[C@H](CC(=O)N[C@H](Cc3ccc(CN4[C@H](C)CCC[C@@H]4C)cc3)C(=O)N(C)C(C)C)c3ccc4c(c3)OCO4)ccc2c1,,inactive
CCCCCCCCCC(=O)O,,inactive
CC(C)(C)c1csc(-c2cc3cc(OCc4ccccc4CC(=O)O)ccc3o2)n1,8.45 µM (active),
CC(C)(C)c1cc(/C=C2\SC(N)=NC2=O)cc(C(C)(C)C)c1O,,inactive
CCOC(=O)O[C@H](C)OC(=O)c1ccc2c(c1)cc(C(=O)NC1CCN(C(C)C)CC1)n2Cc1cc(-c2ccc(Cl)s2)on1,13.2 µM (active),
